This is part of a sample that, as a whole, favours compounds with a hit. Of some 79,000 tested, about 15% had one in any assay. A number with no mark means an inactive call. The source made the active and inactive calls. Rule as the data show it: active = growth inhibition above about 70%; inactive = the rest.
Assay: NCI Yeast Anticancer Drug Screen. Data for the rad50 strain (AID 155);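 also: 0% = growth of vehicle-only cultures of the same strain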
Settings: S. cerevisiae rad50 strain growth inhibition; at 5.0 µM (retest, dose inferred, filed as 0.5); stronger effect = higher value
How it was run: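 Yeast carrying a defined DNA repair defect were exposed to test compounds, and growth was compared with vehicle-treated controls to give percent inhibition.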

Compound | growth inhibition
CCCCCC(C1SC(=S)NC1=O)C1SC(=S)NC1=O (stereo not given) | 1%
CC(C)C1=CC2=CC(=O)C3C(C)(C)CCCC3(C)C2=C(O)C1=O (stereo not given) | 90% (active)
CCOC(=O)C[n+]1c(C)sc2ccccc21 | -4%
OCc1c(-c2cccc3ccccc23)sc(-c2cccc3ccccc23)c1CO | 59%
CC1=C(C#N)C(=O)OC1(C)C(CC(=O)c1ccccc1)c1ccccc1 (stereo not given) | 0%
O=c1oc2c3ccc4ccccc4c3n(CCCN3CCCCC3)c2c2ccccc12 | 81% (active)
Cc1cc(NC(=S)SCc2ccc(F)cc2)ccc1Br | 49%
Cc1ccc(C2C(O)=C(c3ccccc3)Sc3ccc(C)cc32)cc1 (stereo not given) | 12%
COC(=O)/C=C1/OC(c2ccccc2)=CC1=O | 31%
COc1ccccc1NC(=O)CC(=O)N1N=C(c2ccccc2)C(N=Nc2ccc(Cl)cc2)C1=O (stereo not given) | 20%
CC(=O)NC1=C(Nc2ccc(-c3ccc(NC4=C(NC(C)=O)C(=O)c5ccccc5C4=O)cc3)cc2)C(=O)c2ccccc2C1=O | 99% (active)
CCCCCCC(O)CCOC(C)=O (stereo not given) | -3%
CCn1nc(-c2ccccc2)c2c1N(C)c1ccccc1-n1c(-c3ccccc3)nnc1-2 | -1%
CC1(CCC(=O)O)c2ccc3ccccc3c2Oc2c1ccc1ccccc21 | 79% (active)
CCN1/C(=C\c2cc(C)nc(-c3ccccc3)[n+]2C)C=Cc2ccccc21 | 29%
Cc1ccccc1N1C(=O)c2ccccc2C1=O | 1%
O=C(Oc1ccccc1)C1CCCCC1C(=O)Oc1ccccc1 (stereo not given) | -16%
Cc1cccc2c1C1c3c(C)cccc3C(O)CC1CC2O (stereo not given) | 15%
CC(C)c1cc2c(cc1O)C(O)C1(O)CCCC(C)(C)[C@H]1CC2 (stereo not given in full) | -6%
C/C=C/c1ccc(OCC(=O)O)c(OC)c1 | -14%

Compound | growth inhibition
Nc1ccc(S(=O)(=O)NCc2nccs2)cc1 | -5%
N#CC(NNC(=O)c1ccccc1O)c1c(O)ccc2ccccc12 (stereo not given) | -4%
Oc1ccc(Cl)cc1Cc1cc(Cl)cc(Cc2cc(Cl)ccc2O)c1O | -1%
O=C1CN(CCN2CCOCC2)CC(=O)N2Cc3ccccc3CN12 | 12%
CC1CCC(SC2CC(=O)CCC2=O)CC1 (stereo not given) | 19%
Clc1ccc(OCC2CO2)c(Cl)c1 (stereo not given) | 43%
CN=C(N)N/N=C(\C)c1ccc2c(ccc3ccccc32)c1 | 11%
Cc1cc(O)c(/C=N/c2nc(-c3cccc([N+](=O)[O-])c3)cs2)c(=O)o1 | 40%
COc1cccc2c1OC(c1ccc(Cl)cc1)C([N+](=O)[O-])=C2 (stereo not given) | 94% (active)
COc1ccc(C(=O)C2C(=O)C(=O)OC2C2OC(=O)C(=O)C2C(=O)c2ccc(OC)cc2)cc1 (stereo not given) | -1%
CCCCCCCCCCCCCCCCOc1ccc(S(=O)(=O)N/N=c2/sc3ccc(S(=O)(=O)O)cc3n2C)cc1C(=O)O | 6%
O=C(Nc1ccc(F)cc1)N1CCCCC1 | 41%
C[CH2][Sn]([CH2]C)([O]C(=O)c1cc(OC)c(OC)c(OC)c1)[O][Sn]([CH2]C)([CH2]C)[O]C(=O)c1cc(OC)c(OC)c(OC)c1 | 33%
C/C(O)=C(/C=N/C(=S)Nc1ccc(S(N)(=O)=O)cc1)C(=O)Nc1ccccc1C | 0%
CC(C)CC(N)C(=O)NNc1ccccc1 (stereo not given) | 29%
CCC(C(c1ccc(Cl)cc1)c1ccc(Cl)c(Cl)c1)[N+](=O)[O-] (stereo not given) | 4%
O=C(O)c1nc2cc(C(F)(F)F)ccc2nc1Nc1ccc(F)cc1 | 32%
Nc1nc(-c2ccccn2)cc2cc(Cl)ccc12 | 93% (active)
CC1(c2ccccc2)NC(=O)N(CC(=O)N(c2ccccc2)c2ccccc2)C1=O (stereo not given) | 12%
O/N=C(/Cc1ccccc1)c1ccc2c(c1)OCO2 | -4%

Same assay, conditions: S. cerevisiae rad50 strain growth inhibition; at 50.0 µM (retest, dose inferred, filed as 5.0); stronger effect = higher value

Compound | growth inhibition
CCCCCC(C1SC(=S)NC1=O)C1SC(=S)NC1=O (stereo not given) | -3%
CC(C)C1=CC2=CC(=O)C3C(C)(C)CCCC3(C)C2=C(O)C1=O (stereo not given) | 88% (active)
CCOC(=O)C[n+]1c(C)sc2ccccc21 | 23%
OCc1c(-c2cccc3ccccc23)sc(-c2cccc3ccccc23)c1CO | 74% (active)
CC1=C(C#N)C(=O)OC1(C)C(CC(=O)c1ccccc1)c1ccccc1 (stereo not given) | 3%
O=c1oc2c3ccc4ccccc4c3n(CCCN3CCCCC3)c2c2ccccc12 | 81% (active)
Cc1cc(NC(=S)SCc2ccc(F)cc2)ccc1Br | 99% (active)
Cc1ccc(C2C(O)=C(c3ccccc3)Sc3ccc(C)cc32)cc1 (stereo not given) | 33%
COC(=O)/C=C1/OC(c2ccccc2)=CC1=O | 31%
COc1ccccc1NC(=O)CC(=O)N1N=C(c2ccccc2)C(N=Nc2ccc(Cl)cc2)C1=O (stereo not given) | 20%
CC(=O)NC1=C(Nc2ccc(-c3ccc(NC4=C(NC(C)=O)C(=O)c5ccccc5C4=O)cc3)cc2)C(=O)c2ccccc2C1=O | 98% (active)
CCCCCCC(O)CCOC(C)=O (stereo not given) | -3%
CCn1nc(-c2ccccc2)c2c1N(C)c1ccccc1-n1c(-c3ccccc3)nnc1-2 | 49%
CC1(CCC(=O)O)c2ccc3ccccc3c2Oc2c1ccc1ccccc21 | 94% (active)
CCN1/C(=C\c2cc(C)nc(-c3ccccc3)[n+]2C)C=Cc2ccccc21 | 97% (active)
Cc1ccccc1N1C(=O)c2ccccc2C1=O | 8%
O=C(Oc1ccccc1)C1CCCCC1C(=O)Oc1ccccc1 (stereo not given) | -12%
Cc1cccc2c1C1c3c(C)cccc3C(O)CC1CC2O (stereo not given) | 3%
CC(C)c1cc2c(cc1O)C(O)C1(O)CCCC(C)(C)[C@H]1CC2 (stereo not given in full) | 99% (active)
C/C=C/c1ccc(OCC(=O)O)c(OC)c1 | -10%

Compound | growth inhibition
Nc1ccc(S(=O)(=O)NCc2nccs2)cc1 | 81% (active)
N#CC(NNC(=O)c1ccccc1O)c1c(O)ccc2ccccc12 (stereo not given) | 59%
Oc1ccc(Cl)cc1Cc1cc(Cl)cc(Cc2cc(Cl)ccc2O)c1O | 97% (active)
O=C1CN(CCN2CCOCC2)CC(=O)N2Cc3ccccc3CN12 | 38%
CC1CCC(SC2CC(=O)CCC2=O)CC1 (stereo not given) | 98% (active)
Clc1ccc(OCC2CO2)c(Cl)c1 (stereo not given) | 93% (active)
CN=C(N)N/N=C(\C)c1ccc2c(ccc3ccccc32)c1 | 98% (active)
Cc1cc(O)c(/C=N/c2nc(-c3cccc([N+](=O)[O-])c3)cs2)c(=O)o1 | 99% (active)
COc1cccc2c1OC(c1ccc(Cl)cc1)C([N+](=O)[O-])=C2 (stereo not given) | 96% (active)
COc1ccc(C(=O)C2C(=O)C(=O)OC2C2OC(=O)C(=O)C2C(=O)c2ccc(OC)cc2)cc1 (stereo not given) | 2%
CCCCCCCCCCCCCCCCOc1ccc(S(=O)(=O)N/N=c2/sc3ccc(S(=O)(=O)O)cc3n2C)cc1C(=O)O | 88% (active)
O=C(Nc1ccc(F)cc1)N1CCCCC1 | 43%
C[CH2][Sn]([CH2]C)([O]C(=O)c1cc(OC)c(OC)c(OC)c1)[O][Sn]([CH2]C)([CH2]C)[O]C(=O)c1cc(OC)c(OC)c(OC)c1 | 79% (active)
C/C(O)=C(/C=N/C(=S)Nc1ccc(S(N)(=O)=O)cc1)C(=O)Nc1ccccc1C | 18%
CC(C)CC(N)C(=O)NNc1ccccc1 (stereo not given) | 94% (active)
CCC(C(c1ccc(Cl)cc1)c1ccc(Cl)c(Cl)c1)[N+](=O)[O-] (stereo not given) | 12%
O=C(O)c1nc2cc(C(F)(F)F)ccc2nc1Nc1ccc(F)cc1 | 64%
Nc1nc(-c2ccccn2)cc2cc(Cl)ccc12 | 99% (active)
CC1(c2ccccc2)NC(=O)N(CC(=O)N(c2ccccc2)c2ccccc2)C1=O (stereo not given) | 28%
O/N=C(/Cc1ccccc1)c1ccc2c(c1)OCO2 | 6%

— PubChem BioAssay (NCI)
